The whole screen tested about 39,000 compounds, of which about 3,300 (8.5%) were called active. The full list was thinned out, with actives kept by preference.

These results are taken from the antibiotic and cytotoxicity screens of Wong et al. (2023).

This assay relates to HepG2. The experiment in a line: cytotoxicity call (relative viability < 0.9). Conditions: 10 µM.
With `C[C@H](CO)N1C[C@H](C)[C@H](CN(C)S(=O)(=O)c2cn(C)cn2)Oc2ccc(NS(=O)(=O)c3cn(C)cn3)cc2CC1=O`, the cytotoxicity call is “inactive”.

Take `Cc1ccc(S(=O)(=O)N(C)C[C@@H]2OCCCC[C@H](C)Oc3ccc(NS(=O)(=O)c4ccc(Cl)cc4)cc3C(=O)N([C@@H](C)CO)C[C@@H]2C)cc1`: the cytotoxicity call was “active”.

For `C[C@H](CO)N1C[C@H](C)[C@@H](CN(C)C(=O)c2ccccc2)OCCCC[C@H](C)Oc2ccc(NS(=O)(=O)c3cccs3)cc2C1=O`, the cytotoxicity call was “inactive”.

For the compound `O=C1NCCC[C@@H]1C(=O)N1CCCCC1`, the cytotoxicity call was “inactive”.

On to `C[C@@H]1CN([C@H](C)CO)C(=O)Cc2cc(NC(=O)Nc3ccccc3)ccc2O[C@H]1CN(C)Cc1ccc(Cl)c(Cl)c1`, for which the cytotoxicity call was “active”.

As for `Cc1ccc(S(=O)(=O)N(C)C[C@H]2Oc3cc(C#Cc4ccncc4)ccc3S(=O)(=O)N([C@@H](C)CO)C[C@H]2C)cc1`, the cytotoxicity call was “active”.

Take `C[C@@H]1CN([C@H](C)CO)C(=O)c2cc(NC(=O)Nc3ccc(C(F)(F)F)cc3)ccc2O[C@H]1CN(C)CC1CCCCC1`: the cytotoxicity call was “active”.

With `NCC(=O)Nc1ccc(Br)cc1`, the cytotoxicity call is “inactive”.

As for `O=C(O)c1ccc2c(ccc3nn(-c4ccc(/C=C/c5ccc(-n6nc7ccc8cc(C(=O)O)ccc8c7n6)cc5S(=O)(=O)O)c(S(=O)(=O)O)c4)nc32)c1`, the cytotoxicity call was “inactive”.

With `C[C@@H]1CN([C@H](C)CO)C(=O)c2c(c3ccccc3n2C)-c2ccccc2CO[C@H]1CN(C)Cc1ccc(C(F)(F)F)cc1`, the cytotoxicity call was “active”.

Turning to `O=C(c1cccnc1)N1CCOCC1`, the cytotoxicity call was “active”.

In the case of `C[C@@H]1CCCCO[C@@H](CN(C)Cc2ccc(C(F)(F)F)cc2)[C@H](C)CN([C@@H](C)CO)C(=O)c2cc(NC(=O)Nc3ccc(C(F)(F)F)cc3)ccc2O1`, the cytotoxicity call was “inactive”.

Turning to `C[C@H](CO)N1C[C@H](C)[C@@H](CN(C)CC2CC2)OCCCC[C@H](C)Oc2ccc(NC(=O)Nc3ccc(C(F)(F)F)cc3)cc2C1=O`, the cytotoxicity call is “inactive”.

Regarding `COc1ccc(N(C(=O)CSc2ncccn2)[C@@H](C(=O)NCCc2ccccc2)c2cccs2)cc1Cl`, the cytotoxicity call is “inactive”.

In the case of `C1CC(N2CCNCC2)C1`, the cytotoxicity call was “inactive”.

With `COC(=O)Nc1nc2ccc(S(=O)c3ccccc3)cc2[nH]1` (centres undefined), the cytotoxicity call was “active”.

For `C[C@H]1CN([C@@H](C)CO)C(=O)c2cc(NC(=O)CCC(F)(F)F)ccc2O[C@H]1CN(C)Cc1ccc(Oc2ccccc2)cc1`, the cytotoxicity call is “active”.

With `O=C(C[C@@H]1CC[C@H]2[C@@H](COC[C@H](O)CN2C(=O)Nc2ccc(Cl)cc2)O1)NCCc1ccncc1`, the cytotoxicity call is “inactive”.

On to `C[C@@H]1CN([C@H](C)CO)C(=O)c2cccc(NC(=O)c3ccc(-c4nccs4)cc3)c2O[C@@H]1CN(C)Cc1ccc(C(F)(F)F)cc1`, for which the cytotoxicity call is “active”.

`COc1ccc(S(=O)(=O)Nc2ccc3c(c2)CC(=O)N([C@@H](C)CO)C[C@H](C)[C@H](CN(C)S(=O)(=O)c2ccccc2)O3)cc1`: the cytotoxicity call is “inactive”.

For `C/C=C(/C)C(=O)O[C@@H]1[C@H](OC(C)=O)[C@]2(CO)[C@H](O)C[C@]3(C)C(=CC[C@H]4[C@@]5(C)CC[C@H](O[C@@H]6O[C@H](C(=O)O)[C@@H](O[C@@H]7O[C@H](CO)[C@@H](O)[C@H](O)[C@H]7O)[C@H](O)[C@H]6O[C@@H]6O[C@H](CO)[C@@H](O)[C@H](O)[C@H]6O)[C@](C)(CO)[C@@H]5CC[C@]43C)[C@@H]2CC1(C)C`, the cytotoxicity call is “inactive”.

As to `Cc1ccnc([C@@H](N)C2CC2)c1`, the cytotoxicity call is “inactive”.

Regarding `NCCC(=O)N1c2ccccc2Sc2ccccc21`, the cytotoxicity call is “inactive”.

On to `C[C@H](CO)N1C[C@H](C)[C@H](CN(C)Cc2ccc(Cl)c(Cl)c2)Oc2ccc(NC(=O)Nc3ccc(C(F)(F)F)cc3)cc2C1=O`, for which the cytotoxicity call is “active”.

With `C[C@H]1CN([C@@H](C)CO)C(=O)Cc2cc(NC(=O)Nc3ccc(Cl)c(Cl)c3)ccc2O[C@H]1CN(C)S(=O)(=O)c1ccc(Oc2ccccc2)cc1`, the cytotoxicity call was “inactive”.

In the case of `COc1ccc(NC(=O)Nc2ccc3c(c2)C(=O)N([C@H](C)CO)C[C@H](C)[C@H](CN(C)Cc2ccc(C(=O)Nc4ccccc4N)cc2)O3)cc1`, the cytotoxicity call is “inactive”.

With `Cc1ccc(S(=O)(=O)Nc2ccc3c(c2)CC(=O)N([C@@H](C)CO)C[C@@H](C)[C@@H](CN(C)S(=O)(=O)c2c(C)noc2C)O3)cc1`, the cytotoxicity call was “inactive”.

For `C[C@@H]1CN([C@@H](C)CO)C(=O)c2cc(NC(=O)Nc3ccccc3)ccc2O[C@@H](C)CCCCO[C@@H]1CN(C)C(=O)Nc1cccc2ccccc12`, the cytotoxicity call was “inactive”.

For the compound `C[C@@H]1CN([C@@H](C)CO)C(=O)c2cc(NC(=O)Nc3ccc4c(c3)OCO4)ccc2O[C@@H](C)CCCCO[C@H]1CN(C)Cc1ccc2c(c1)OCO2`, the cytotoxicity call was “inactive”.

Regarding `COc1ccc(NC(=O)Nc2ccc3c(c2)C(=O)N([C@@H](C)CO)C[C@@H](C)[C@@H](CN(C)C(=O)C2CCCCC2)OCCCC[C@H](C)O3)cc1`, the cytotoxicity call was “inactive”.

For the compound `O=C(N/N=C/[C@@H](O)[C@H](O)[C@H](O)CO)c1ccccc1O`, the cytotoxicity call is “inactive”.

Take `C[C@H]1CN([C@@H](C)CO)C(=O)c2cccc(NC(=O)C3CCCCC3)c2O[C@@H]1CN(C)S(=O)(=O)c1cn(C)cn1`: the cytotoxicity call was “inactive”.

Turning to `CC1(C)SC2C(NC(=O)C(C(=O)[O-])c3ccccc3)C(=O)N2C1C(=O)[O-].[Na+].[Na+]` (centres undefined), the cytotoxicity call is “inactive”.

`COc1cc2c(cc1OC)C1Cc3ccc(OC)c(OC)c3CN1CC2` (centres undefined): the cytotoxicity call was “inactive”.

With `COc1ccc(C(=O)Nc2ccc3c(c2)C(=O)N(C)[C@H]2CC[C@@H](CC(=O)NCC4CC4)O[C@H]2CO3)cc1`, the cytotoxicity call was “inactive”.

For `C[C@@H]1CN([C@@H](C)CO)C(=O)c2cc(NS(=O)(=O)c3ccccc3)ccc2O[C@@H](C)CCCCO[C@H]1CN(C)C(=O)Nc1cccc2ccccc12`, the cytotoxicity call is “active”.

On to `C[C@H]1CN([C@@H](C)CO)C(=O)c2cc(NC(=O)C3CC3)ccc2O[C@H]1CN(C)S(=O)(=O)c1cccs1`, for which the cytotoxicity call is “inactive”.

For the compound `CC(C)C[C@H](NP(=O)(O)O[C@H]1O[C@@H](C)[C@@H](O)[C@@H](O)[C@@H]1O)C(=O)N[C@H](Cc1c[nH]c2ccccc12)C(=O)O`, the cytotoxicity call was “inactive”.

Regarding `COc1ccc2c3c(n(c2c1)C)[C@H](CO)N(C[C@]13CCN(CC1)S(=O)(=O)c1ccccc1)C(=O)c1cccnc1`, the cytotoxicity call was “inactive”.

With `C[C@@H]1CN([C@@H](C)CO)C(=O)c2cccc(NS(=O)(=O)c3ccc(F)cc3)c2O[C@@H]1CN(C)Cc1ccc(-c2ccccc2)cc1`, the cytotoxicity call was “active”.

As to `C[C@@H]1CCCCO[C@H](CN(C)C(=O)Nc2ccc(C(F)(F)F)cc2)[C@H](C)CN([C@@H](C)CO)C(=O)c2cc(NS(=O)(=O)c3ccccc3)ccc2O1`, the cytotoxicity call was “active”.

As to `C[C@H](CO)N1C[C@H](C)[C@@H](CN(C)C(=O)Nc2ccccc2C(F)(F)F)OCc2cnnn2CCCC1=O`, the cytotoxicity call was “inactive”.

Regarding `COc1ccc(CC[C@@H](OC(=O)[C@H]2CCCCN2C(=O)Cc2ccccc2)c2cccc(OCC(=O)O)c2)cc1OC`, the cytotoxicity call is “active”.

`C[C@H](CO)N1C[C@H](C)[C@H](CN(C)S(=O)(=O)c2ccc(Cl)cc2)OCCCC[C@H](C)Oc2ccc(NS(=O)(=O)c3cccs3)cc2C1=O`: the cytotoxicity call is “inactive”.

Regarding `O=C1O[C@@H](c2ccccc2)[C@@H](c2ccccc2)N2[C@@H](c3ccc(O)cc3)[C@]3(C(=O)Nc4ccc(C#CC5=CCCCC5)cc43)[C@@H](C(=O)NC[C@H](O)c3ccccc3)[C@H]12`, the cytotoxicity call is “inactive”.

Regarding `C[C@H](CO)N1C[C@H](C)[C@@H](CN(C)CC2CC2)OCCCC[C@H](C)Oc2ccc(NC(=O)Nc3cccc4ccccc34)cc2C1=O`, the cytotoxicity call is “inactive”.

Regarding `C[C@H]1CN([C@@H](C)CO)C(=O)c2cccc(NC(=O)c3cnccn3)c2O[C@H]1CN(C)S(=O)(=O)c1ccc(F)cc1`, the cytotoxicity call is “inactive”.

For the compound `CN(C)CCCNC(=O)C[C@@H]1CC[C@@H]2[C@H](COc3ccc(NC(=O)NC4CCCC4)cc3C(=O)N2C)O1`, the cytotoxicity call is “inactive”.

For the compound `O=C(C1=C[C@@H](c2csc3ccccc23)C[C@@H](OCc2ccc(CO)cc2)O1)N1CCN(Cc2ccccc2)CC1`, the cytotoxicity call is “inactive”.

On to `C[C@@H]1CN([C@@H](C)CO)C(=O)c2cc(NS(=O)(=O)c3ccc(F)cc3)ccc2O[C@@H](C)CCCCO[C@@H]1CN(C)C(=O)Nc1cccc2ccccc12`, for which the cytotoxicity call is “inactive”.

On to `C[C@H](CO)N1C[C@H](C)[C@@H](CN(C)C(=O)Nc2ccc3c(c2)OCO3)Oc2ccc(NC(=O)Nc3cccc4ccccc34)cc2C1=O`, for which the cytotoxicity call was “inactive”.

As for `C[C@@H]1CN([C@@H](C)CO)C(=O)Cc2cc(NC(=O)NC3CCCCC3)ccc2O[C@H]1CN(C)C(=O)Nc1cccc2ccccc12`, the cytotoxicity call is “inactive”.

For `C[C@H]1Cc2cc(S(=O)(=O)N(C)CC(=O)N3CCOCC3)ccc2N1C(=O)C1CC1`, the cytotoxicity call was “inactive”.

For `COc1cccc(CN(C)C[C@@H]2OCc3ccccc3-c3c(n(C)c4ccccc34)C(=O)N([C@H](C)CO)C[C@H]2C)c1`, the cytotoxicity call was “inactive”.

Consider `Cc1ccc([C@@H](N)c2ccncc2)cc1`, for which the cytotoxicity call is “inactive”.

For `COc1ccc(NC(=O)Nc2ccc3c(c2)C(=O)N([C@@H](C)CO)C[C@@H](C)[C@H](CN(C)Cc2ccc(Cl)c(Cl)c2)O3)cc1`, the cytotoxicity call is “inactive”.

Take `COc1ccc2c(c1)OC1COc3cc(OC)c(OC)cc3C1C2=O` (centres undefined): the cytotoxicity call was “active”.

For the compound `Cc1ccc(S(=O)(=O)Nc2ccc3c(c2)C(=O)N([C@@H](C)CO)C[C@@H](C)[C@H](CN(C)Cc2ccc(-c4ccccc4)cc2)O3)cc1`, the cytotoxicity call was “inactive”.

As to `Cl.OC(CCN1CCCCC1)(c1ccccc1)C1CCCCC1` (centres undefined), the cytotoxicity call is “inactive”.

`O=C(C[C@@H]1C[C@H]2c3cc(NC(=O)C4CCOCC4)ccc3O[C@H]2[C@@H](CO)O1)NCCN1CCCCC1`: the cytotoxicity call was “inactive”.

On to `Cc1ccc(S(=O)(=O)N2C[C@H](O)COC[C@H]3O[C@H](CC(=O)NCc4ccc(Cl)c(Cl)c4)CC[C@@H]32)cc1`, for which the cytotoxicity call is “inactive”.

For `C[C@@H]1CN([C@@H](C)CO)S(=O)(=O)c2ccc(-c3cccc(C(=O)N(C)C)c3)cc2O[C@@H]1CN(C)C(=O)Cc1ccccn1`, the cytotoxicity call is “inactive”.
